# This is a sample that favours compounds with a hit; in the whole collection about 2.2% have one here.
# FXN GAA850 act: FXN promoter activators, primary screen, cell-based, luciferase luminescence, HEK293 lucGAA850; HEK293 lucGAA850 FXN promoter luciferase reporter, 24 h; percent of 10 µM SAHA response; activation, % at 6 µM; actives 0.56% (n = 360,000);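 active = activation above the average of all compounds screened plus 3 SD, cutoff fixed separately per campaign, cut at about 7.5% in these data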
# HIF activator: HIF pathway transcriptional activators, primary screen, cell-based, U2OS HRE-luciferase, luminescence | U2OS HRE-luciferase reporter; normalized: DMSO 0%, desferrioxamine 100% | activation, % at 7.5 µM (by protocol) | actives 0.32% (n = 300,000) | AID 1910, 2009;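 active = mean activation of at least 10% of the iron chelator positive control signal, with at least half of replicates also reaching 10%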
# GalR3 antag: GalR3 antagonists in HEK293 cells, primary screen, cell-based, fluorescence readout; Galanin receptor type 3 (Homo sapiens), O60755; HEK293 GalR3-CNG cAMP membrane potential fluorescence; galR3 body fused to GalR1 C-terminus; inhibition, % at 3 µM; actives 0.44% (n = 360,000);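 active = inhibition above the screen-wide average plus 3 SD, cut at about 13% in these data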;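 also: forskolin and galanin both at EC90 stimulate the cells; cAMP rise reported by CNG channel membrane potential dye signal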
# Target sequence (O60755 1-299 limits assumed): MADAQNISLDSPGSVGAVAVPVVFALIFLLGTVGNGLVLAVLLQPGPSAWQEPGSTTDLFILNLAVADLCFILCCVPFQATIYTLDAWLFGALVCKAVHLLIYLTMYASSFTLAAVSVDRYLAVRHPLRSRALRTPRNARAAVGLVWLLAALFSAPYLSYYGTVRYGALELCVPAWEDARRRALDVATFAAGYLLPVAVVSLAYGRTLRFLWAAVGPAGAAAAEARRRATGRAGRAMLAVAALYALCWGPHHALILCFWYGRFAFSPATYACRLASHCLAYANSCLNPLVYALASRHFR
# SMARCA2 act: SMARCA2 (BRM) function activators, primary screen, cell-based, luminescence, high throughput. MG213 cells, MMTV-luciferase reporter, dexamethasone, overnight. actives 1% (n = 370,000). activation, % at 9.1 µM; in the data active = activation above about 7.8%
# Hsp70 activator: Hsp70 transcriptional activators, primary screen, cell-based, HeLa, Hsp70 promoter luciferase, luminescence, 10 µM. HeLa Hsp70 promoter luciferase reporter; scaled: vehicle 0, proteasome-inhibitor control 100%. activation, % at 10 µM. actives 0.04% (n = 200,000). AID 1203, 2008;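 active = activation above the mean across all tested compounds plus 3 SD, cutoff set per campaign, cut at about 5.5% in these data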
# GAA30 counter: GAA30 FXN promoter activators, confirmation, counter-screen for GAA850 frataxin promoter activator project, cell-based, luminescence, HEK293, lucGAA30, triplicate. shares compounds with FXN GAA850 act. actives 66% (n = 1,900). AID 588350, 2011. activation, % at 6 µM. HEK293 lucGAA30 FXN promoter luciferase, 24 h; DMSO = 0%, 5 µM ipriflavone = 100%;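 active = mean activation above the mean of solvent-only control wells plus 3 SD, cut at about 22% in these data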;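 also: counterscreen of GAA850 promoter hits where activity marks nonselective or luminescence artifacts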
# GAA850 confirm: FXN GAA850 promoter activators in reporter cells, confirmation, cell-based, luminescence, HEK293 lucGAA850, triplicate; shares compounds with FXN GAA850 act; HEK293 lucGAA850 FXN promoter luciferase reporter, 24 h; 100% = activation by SAHA; activation, % at 6 µM; actives 86% (n = 1,900);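 active = mean activation above a set limit taken from the primary screen, cut at about 8% in these data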
# Hits are given with their value; n = inactive; x = no result shown.
SMILES,FXN GAA850 act,HIF activator,GalR3 antag,SMARCA2 act,Hsp70 activator,GAA30 counter,GAA850 confirm
N#Cc1ccccc1Cn1c(=O)n(Cc2ccc(C(=O)NCc3ccco3)cc2)c(=O)c2sccc21,12,x,n,n,n,22,7.8
COc1ccc(CNS(=O)(=O)/C=C/c2ccc(OC)cc2CNC(=O)OC(C)(C)C)cc1,x,x,x,n,x,x,x
Brc1ccc2c(c1)-c1ccccc1C1=NCCN12,24,x,n,n,x,n,130
COc1ccc2nc(N3CCN(C(=O)C4COc5ccccc5O4)CC3)sc2c1 (stereo not given),9.0,n,n,n,x,104,32
COc1ccc2oc(C)c(C(=O)c3ccccc3)c2c1,n,n,n,n,x,x,x
O=C(NC1CCCC1)C(c1ccsc1)N(Cc1ccccc1)C(=O)Cc1cccs1 (stereo not given),14.0,x,n,n,n,n,19.1
C[C@@H]1CCN(C2CC2)S(=O)(=O)c2ccc(N3CCC[C@@H]3CO)cc2O1,x,x,x,n,x,x,x
Nc1ccc2c(c1)C(=NO)c1cc([N+](=O)[O-])ccc1-2,12.7,x,n,n,x,78.5,34.5
COC1C(O)CCC2(CO2)C1C1(C)OC1CC=C(C)C (stereo not given),x,x,n,n,x,x,x
CCCCOCCCNC(=O)C[C@@H]1C(=O)N(CCc2ccc(Cl)cc2)C2=CCCC[C@]21C(=O)OCC,x,x,x,n,x,x,x
Cc1ccc2nc(-c3ccc(NS(=O)(=O)c4ccccc4)cc3)sc2c1,n,n,n,n,n,x,x
CCOCCCNCC(=O)NC1(C)C2CCC(C2)C1(C)C (stereo not given),n,n,n,n,n,x,x
Cc1ccsc1C(=O)N1CCc2ccccc2C1,8.4,n,n,n,x,43,15
CCC(=O)/C=C1/Sc2ccccc2N1CC,n,n,n,n,n,x,x
Cc1cccc(/C(N)=N/OC(=O)c2ccc3c(c2)OCO3)c1,7.9,n,n,n,n,105,39
CC(C)Oc1cc(F)ccc1-c1cc(C(=O)NCC2CCCCC2)[nH]n1,n,x,n,n,x,x,x
CCCN1CCN(C(c2cc3cc(OCC)ccc3[nH]c2=O)c2nnnn2C2CCCCC2)CC1 (stereo not given),11,n,n,n,n,n,7.9
Cc1cc(Cl)ccc1OCCCC(=O)N1CCCCC1,8.6,n,n,n,n,78.9,30.5
O=C1C(=Cc2ccccn2)CCc2ccccc21,7.8,x,n,n,x,102.8,30.5
COc1ccc(-c2csc(-c3ccc(C(=O)O)cc3)n2)cc1,9.8,n,n,n,n,84.7,36.5
CCCCc1ccc(-c2ccc(Br)cc2)nc1,8.4,n,n,n,n,107,34
CCOC(=O)[C@]12CCCC=C1N(Cc1ccc(OC)cc1)C(=O)[C@@H]2CC(=O)NCC12CC3CC(CC(C3)C1)C2,x,x,x,n,x,x,x
CCCCc1c(-c2ccccc2OC)ncn1Cc1cc(F)ccc1F,x,x,n,n,x,x,x
CC(=O)c1ccc2oc3ccccc3c(=O)c2c1,8.6,n,n,n,x,87,33
O=C(O)Cc1ccc(NC(=O)Nc2ccc(Br)cc2)cc1,n,n,n,n,n,x,x
SMILES,FXN GAA850 act,HIF activator,GalR3 antag,SMARCA2 act,Hsp70 activator,GAA30 counter,GAA850 confirm
CCOc1ccc(NS(=O)(=O)c2ccc(C(=O)N(C)CCc3ccc(OC)c(OC)c3)cc2)cc1,9.7,n,n,n,x,27,15
COc1ccc(OCCOc2ccc(C)nc2[N+](=O)[O-])cc1,7.7,n,n,n,n,78.1,24.4
COc1cccc(/C=N/Nc2nc(Nc3ccccc3)nc(-n3nc(C)cc3C)n2)c1O,12.3,n,n,n,n,n,15.0
CCCCCCCCN1C(=O)N2Cc3ccccc3C2CS1(=O)=O (stereo not given),x,x,x,n,x,x,x
COC(=O)[C@H](CC(C)C)N(CCc1cn(Cc2ccc(C)cc2)nn1)S(=O)(=O)c1ccc(F)cc1Br,x,x,x,n,x,x,x
CCOC(=O)CSc1nc(N)c(C#N)cc1C#N,11.3,n,n,n,n,51.6,30.1
CCOc1ccccc1NC(=O)c1cc2c(C)nn(-c3ccccc3)c2s1,x,x,x,n,x,x,x
CC1CC(C)(C)Nc2ccc(N=O)cc21 (stereo not given),12.5,n,n,n,n,58.3,67.4
O=C(N/N=C/C=C/c1ccccc1)c1ccncc1,n,n,n,n,n,x,x
CCN(CC)C(=O)CSc1nnc(-c2ccc(C(C)(C)C)cc2)n1Cc1ccco1,x,x,x,n,x,x,x
Cc1cccc(Nc2nc(-c3cccs3)cs2)n1,7.7,n,n,n,n,115.4,40.8
Cn1c(CS(=O)Cc2c(Cl)cccc2Cl)nnc1SCc1c(Cl)cccc1Cl (stereo not given),10,n,n,n,n,25,9.3
CCC(C)Cn1cnc2c(SCc3ccccc3F)nc(N)nc21 (stereo not given),n,x,n,n,x,x,x
CC(C)n1cnc2c(Nc3cccc(Cl)c3)nc(NCCCO)nc21,8.7,n,n,n,x,53,15
CCS(=O)(=O)N1Cc2ccccc2CC1C(=O)NCC12CC3CC(CC(C3)C1)C2 (stereo not given),7.7,n,n,n,n,n,8.3
CN(Cc1ccco1)C(=O)c1cccc2c1C(=O)N(Cc1cccnc1)C2,x,x,x,n,x,x,x
C/C(=N\NC(=O)COc1ccc(C(C)(C)C)cc1)c1ccc(-n2ccnc2)cc1,8.5,n,n,n,n,94.5,21.6
CC[C@@H](CCCc1ccc(OC)cc1)CCC(=O)N(c1ccccc1)c1ccccc1,x,x,x,n,x,x,x
Cc1cc2c(n1-c1ccc(Cl)cc1)CC(C)(C)CC2=O,n,n,n,n,n,x,x
Cc1ccc(C(=O)Nc2ccc3c(c2)ncn3C)cc1,n,n,n,n,n,x,x
COCCOC(=O)C1=C(C)NC(=O)NC1c1ccc(OC(=O)c2ccco2)c(OC)c1 (stereo not given),13,n,n,n,n,33,10
CC1CCN(c2ccc(NC(=O)c3ccc([N+](=O)[O-])o3)cc2)CC1,10.5,n,n,n,x,79.9,62.6
CN(C)c1ccc(C(=O)NCCc2ccccc2-c2ccccc2CCC(=O)NCc2ccccc2)cc1,x,x,x,n,x,x,x
COC(=O)C1=C(C)N(Cc2ccccc2)C(=S)NC1c1cccc(OC)c1 (stereo not given),x,x,n,n,x,x,x

# Bioassay records as filed in PubChem.
